Data published in PubChem BioAssay (EPA / NIEHS).
Active and inactive are the calls of the source. The calls were made as follows: active = hit-call score of the fitted dose curve at least 0.9, where 1 is the maximum; inactive = score below 0.9.

Experiment: ATG_E_Box_CIS: Attagene CIS-FACTORIAL HepG2 Assay for human Enhancer Box (E-box) (AID 2282936)
Conditions: HepG2 E-box cis-reporter transcription, actives raise or lower the signal
Summary of the method: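 First, HepG2 cells receive multiple cis-regulated reporter constructs by transient transfection. Next, chemicals are applied for 24 h. Finally, reporter mRNA is quantified via RT-PCR and capillary electrophoresis, with DMSO as baseline.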

| SMILES | AC50 | outcome |
| --- | --- | --- |
| C=CC(=O)OCC(CO)(COCC(COC(=O)C=C)(COC(=O)C=C)COC(=O)C=C)COC(=O)C=C | 2.52 µM (active) | – |
| FC(F)(F)C(F)(F)C(F)(F)Br | – | inactive |
| COCC1CCC(CO)CC1 (configuration not stated) | – | inactive |
| C=COC(=O)C(C)(C)CCCCCC | – | inactive |
| C=Cc1ccc(O)c(OC)c1 | – | inactive |
| O=C1c2ccc(O)c(O)c2C(=O)c2c(O)ccc(O)c21 | 6.45 µM (active) | – |
| CCOC(=O)CN[C@@H](C(=O)N1CC[C@H]1C(=O)NCc1ccc(/C(N)=N/O)cc1)C1CCCCC1 | – | inactive |
| CC(C)CCOCCC(C)C | – | inactive |
| C=CC(=C)CC/C=C(\C)CCC=C(C)C | – | inactive |
| Cc1ccc(N=Nc2c(O)ccc3ccccc23)c(C)c1 | – | inactive |
| C=CC(=O)OCCN(CC)CC | 37 µM (active) | – |
| Cc1ccc(S(=O)(=O)O)cc1 | – | inactive |
| CCCCCCCCCCCCOC(=O)c1cc(O)c(O)c(O)c1 | 2.92 µM (active) | – |
| CCCCCCCCCCCCCCCC(=O)OC | – | inactive |
| CC1CCC(CO)CC1 (configuration not stated) | – | inactive |
| CCCCCC(C)OC(=O)COc1ccc(Cl)c2cccnc12 (configuration not stated) | – | inactive |

| SMILES | AC50 | outcome |
| --- | --- | --- |
| FC(F)(F)N1C(F)(F)C(F)(F)OC(F)(F)C1(F)F | – | inactive |
| C/C=C/C(=O)C1=C(C)CCCC1(C)C | – | inactive |
| CCc1ccccc1O | – | inactive |
| CNNCc1ccc(C(=O)NC(C)C)cc1 | – | inactive |
| CCCCCCCCCCCC[N+](C)(C)CCCCCCCCCCCC | – | inactive |
| Cc1cc(=O)oc2cc(O)ccc12 | – | inactive |
| Clc1ccc2c(Cl)ccnc2c1 | – | inactive |
| CCCCCCCCCCCCCC[n+]1ccccc1 | – | inactive |
| Cc1cccc2c1ccc1ccccc12 | – | inactive |
| CCCCCCCCC1CCC(=O)O1 (configuration not stated) | – | inactive |
| c1ccc(CNc2ncnc3c2ncn3C2CCCCO2)cc1 (configuration not stated) | – | inactive |
| CCOC(OCC)C(=O)c1ccccc1 | – | inactive |
| C[N+](C)(CCCNS(=O)(=O)CCC(F)(F)C(F)(F)C(F)(F)C(F)(F)C(F)(F)C(F)(F)F)CC(=O)[O-] | – | inactive |
| CC(C)(C)C1CCCCC1O (configuration not stated) | – | inactive |
| Cc1cncc(C)c1 | – | inactive |
| CC(=O)CC(C)C | – | inactive |
